# Results as given in PubChem BioAssay (NCATS).
# Records with an inconclusive call do not appear. Values without a mark were called inactive. The source made the active and inactive calls. The call rests on the fitted dose curve; in most records, active means well fitted cell-killing curve with a large enough effect; inconclusive means small, poorly fitted or top-dose-only effect, or effect the other way; inactive means no such curve, though single readings can be large or run the other way.
# Tests used:
# [1] = Quantitative High-Throughput drug screen in 47 multiple myeloma cell lines against the NCATS MIPE library collection: L363_DSMZ cell viability assay (AID 1918984); further: nearly all actives have a fitted effect of over 40% in size
# In short: (§1)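 ATP-based luminescence (CellTiter-Glo, 5 min RT incubation) quantified surviving cells following two days' treatment with MIPE 4.0 agents at 37 °C, 5% CO2.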
# [2] = Quantitative High-Throughput drug screen in 47 multiple myeloma cell lines against the NCATS MIPE library collection: KMS34_JCRB cell viability assay (AID 1918985); further: nearly all actives have a fitted effect of over 40% in size
# In short: as §1
# [3] = Quantitative High-Throughput drug screen in 47 multiple myeloma cell lines against the NCATS MIPE library collection: OCIMY5_PLB cell viability assay (AID 1918988); further: nearly all actives have a fitted effect of over 65% in size
# In short: as §1
# [4] = Quantitative High-Throughput drug screen in 47 multiple myeloma cell lines against the NCATS MIPE library collection: SKMM1_PLB cell viability assay (AID 1919863); conditions: SKMM1 myeloma viability, CellTiter-Glo ATP, 48 h; viability: stronger effect = lower value; further: nearly all actives have a fitted effect of over 35% in size
# In short: as §1
# [5] = Quantitative High-Throughput drug screen in 47 multiple myeloma cell lines against the NCATS MIPE library collection: XG6_PLB cell viability assay (AID 1919865); further: nearly all actives have a fitted effect of over 40% in size
# In short: as §1
# [6] = Quantitative High-Throughput drug screen in 47 multiple myeloma cell lines against the NCATS MIPE library collection: XG1_PLB cell viability assay (AID 1919866); further: nearly all actives have a fitted effect of over 35% in size
# In short: as §1
# [7] = Quantitative High-Throughput drug screen in 47 multiple myeloma cell lines against the NCATS MIPE library collection: OCIMY7_PLB cell viability assay (AID 1918987); conditions: OCI-MY7 myeloma viability, CellTiter-Glo ATP, 48 h; viability (% of DMSO): at 45.8 µM (top of the series); further: nearly all actives have a fitted effect of over 65% in size
# In short: as §1
# [8] = Quantitative High-Throughput drug screen in 47 multiple myeloma cell lines against the NCATS MIPE library collection: U266_ATCC cell viability assay (AID 1919864); further: nearly all actives have a fitted effect of over 35% in size
# In short: as §1
# [9] = Quantitative High-Throughput drug screen in 47 multiple myeloma cell lines against the NCATS MIPE library collection: OPM1_PLB cell viability assay (AID 1918989); further: nearly all actives have a fitted effect of over 40% in size
# In short: as §1
# Potency means the concentration at half of the fitted maximal effect.
smiles,measurement,setting,value
COc1cc2nc(-c3ccc(N4CCN(C)CC4)cc3)nc(NCCN3CCOCC3)c2cc1OC,Potency,[1],0.132 µM (active)
same,Potency,[2],0.0209 µM (active)
same,Potency,[3],0.0187 µM (active)
same,Potency,[4],0.132 µM (active)
same,Potency,[5],0.166 µM (active)
same,Potency,[6],0.0372 µM (active)
O=C(NCc1ccncc1)C12C[C@H]3C[C@@H](C1)CC(c1ccc(Cl)cc1)(C3)C2,Potency,[1],5.26 µM (active)
same,Potency,[7],18.7 µM (active)
same,Potency,[3],18.7 µM (active)
same,Potency,[4],23.5 µM (active)
same,Potency,[8],16.6 µM (active)
same,Potency,[5],4.69 µM (active)
N#Cc1ccc(NC(=O)Nc2ccccc2Br)c2n[nH]nc12,Potency,[1],13.2 µM (active)
same,Potency,[2],inactive
same,viability,[4],115%
same,Potency,[5],5.26 µM (active)
O=C(CCc1ccc(O)cc1)c1c(O)cc(O)cc1O[C@@H]1O[C@H](CO)[C@H](O)[C@H](O)[C@H]1O,Potency,[1],inactive
same,Potency,[3],inactive
same,viability,[4],101%
same,Potency,[8],inactive
same,Potency,[6],inactive
CC=CCC=CCCC(=O)[C@H]1O[C@@H]1C(N)=O,Potency,[1],18.7 µM (active)
same,Potency,[7],14.8 µM (active)
same,Potency,[3],14.8 µM (active)
same,Potency,[4],18.7 µM (active)
same,Potency,[5],18.7 µM (active)
O=C1NC(=O)C(=Cc2ccc3nccnc3c2)S1,Potency,[1],0.115 µM (active)
same,Potency,[7],2.29 µM (active)
same,Potency,[9],6.45 µM (active)
same,Potency,[4],6.45 µM (active)
same,Potency,[6],6.45 µM (active)
CC(C)C(=O)Nc1ncc(-c2cc(C(F)F)nn2-c2c(Cl)cccc2Cl)s1,Potency,[1],8.33 µM (active)
same,Potency,[3],18.7 µM (active)
same,Potency,[9],20.9 µM (active)
same,Potency,[4],16.6 µM (active)
same,Potency,[6],10.5 µM (active)
Cc1ccc(Nc2cc(-c3cccc(N4C(=O)c5ccccc5C4=O)c3)ncn2)cc1NS(C)(=O)=O,Potency,[1],18.7 µM (active)
same,Potency,[3],20.9 µM (active)
same,Potency,[9],23.5 µM (active)
same,Potency,[5],8.33 µM (active)
same,Potency,[6],18.7 µM (active)
COc1ccc(C2Sc3ccccc3N(CCN(C)C)C(=O)C2OC(C)=O)cc1 (stereo not drawn),Potency,[1],inactive
same,Potency,[2],inactive
same,Potency,[3],10.5 µM (active)
same,Potency,[8],16.6 µM (active)
same,Potency,[5],inactive
COc1ccc(-c2nc(N3CCOCC3)c3sc(CN(C)c4ncc(C(=O)NO)cn4)cc3n2)cn1,Potency,[1],0.001 µM (active)
same,Potency,[9],inactive
